Assay results from PubChem BioAssay AID720518 (National Center for Advancing Translational Sciences (NCATS), 2013).
Inconclusive results are not listed. A number with no mark means an inactive call. Calls follow the shape of the full dose curve.

assay: qHTS for Inhibitors of Cell Surface uPA Generation: Wild-type Protective Antigen (WT-PrAg) Counterscreen for Cherry-picked Compounds; details: cells, WT protective antigen toxicity counterscreen; series mostly up to 115 µM; activity (protection): at the top concentration; also: 0% is about no effect

Point of comparison: CC(C)(C)OC(=O)NCCCCCNC(=O)c1[nH]cnc1C(=O)Nc1ccc(Cl)cc1, “activity (protection)” value -1.37%. Against it:
- COc1ccc(C)cc1NC(=O)CSCc1cc(=O)n2c(C)csc2n1 — higher, 0.0603%
- NC(=O)c1cc2ccncc2c2ccccc12 — higher, -0.105%
- O=C1OCC/C1=C\c1ccc(O)cc1 — lower, -1.6%
- O=C(O)c1cc(N=Nc2c(O)[nH]c3ccc([N+](=O)[O-])cc23)ccc1Cl — higher, -1.2%
